Each structure is given as a SMILES string. Compounds without any hit were thinned out: in the full panel of roughly 83,000, 20% have a hit.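 Single-dose data. Exposure time 48 hours. Values below 10 considered active.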 Values without a mark were called inactive. The source made the active and inactive calls.

Some test systems named below: HCT-15 colon; HT29 colon; SNB-75 CNS; SNB-19 CNS; U251 CNS; PC-3 prostate; SK-MEL-5 melanoma; UACC-62 melanoma; LOX IMVI melanoma; SK-MEL-28 melanoma; SK-MEL-2 melanoma; EKVX NSCLC; UO-31 renal; TK-10 renal; ACHN renal; CAKI-1 renal; A498 renal; CCRF-CEM leukemia; MOLT-4 leukemia; SN12C renal.
Holding throughout (assay): NCI-60 one-dose screen, 48 h (100 = growth as untreated, 0 = no growth, -100 = all killed)
Holding throughout (settings): 10 µM unless noted

For `O=C(CSc1nnc2sc(Nc3cccc(Cl)c3)nn12)c1ccc(F)cc1`, the growth with HCT-15 colon is 92.3%; in the test on HT29 colon it was 90.5%; in the test with SNB-75 CNS, 104%; with SNB-19 CNS, 95.5%; in the test on U251 CNS, 97.9%; in the test with PC-3 prostate it was 85%. Further, the growth in the test with SK-MEL-5 melanoma was 98.5%; with UACC-62 melanoma it was 82.7%; with LOX IMVI melanoma, 91.7%; in the test on SK-MEL-28 melanoma, 104%; with SK-MEL-2 melanoma it was 102%; in the test on EKVX NSCLC it was 94.8%. Further, the growth with UO-31 renal is 78.8%; with TK-10 renal, 114%; with ACHN renal, 96%; with CAKI-1 renal, 71.3%; in the test with A498 renal it was 103%; with CCRF-CEM leukemia, 91.1%. Further, the growth with MOLT-4 leukemia is 71.3%.

For the compound `CN1CCN(c2ccc(NC(=O)c3cncnc3Nc3ccc4c(ccn4Cc4cccc(F)c4)c3)cc2)CC1`, the growth is -6.2% (active) in the test on HCT-15 colon; -39.8% (active) with HT29 colon; 67.4% with SNB-75 CNS; 77.7% in the test on SNB-19 CNS; 6.24% (active) with U251 CNS; 66.2% in the test with PC-3 prostate. In addition, the growth in the test with SK-MEL-5 melanoma was 59.6%; with UACC-62 melanoma it was 54.3%; in the test on LOX IMVI melanoma, -80.9% (active); in the test on SK-MEL-28 melanoma, -85.2% (active); with SK-MEL-2 melanoma, 98.1%; in the test on EKVX NSCLC it was 86.1%. Besides, the growth with SN12C renal was 71.5%; in the test on UO-31 renal it was 46.3%; with TK-10 renal, 101%; in the test on ACHN renal, 58.5%; in the test on CAKI-1 renal, 75.5%; in the test on CCRF-CEM leukemia it was 11.6%. Also, in the test on MOLT-4 leukemia, the growth was -2.02% (active).

Regarding `O=C(c1ccc(F)c(Cl)c1)N1c2ccccc2Sc2ccccc21`, the growth was 27.2% with HCT-15 colon; 36.2% with HT29 colon; 68.6% in the test on SNB-75 CNS; 77% in the test on SNB-19 CNS; 39.4% in the test on U251 CNS; 40.3% with PC-3 prostate. For the same compound, the growth is 34.4% in the test with SK-MEL-5 melanoma; 25.7% in the test with UACC-62 melanoma; 41.2% in the test on LOX IMVI melanoma; 61.7% in the test with SK-MEL-28 melanoma; 65.2% with SK-MEL-2 melanoma; 74.1% in the test with EKVX NSCLC. Also, the growth in the test on UO-31 renal is 72.9%; with TK-10 renal, 85.2%; in the test on ACHN renal, 104%; in the test on CAKI-1 renal, 53.4%; in the test on A498 renal it was 61.7%; with CCRF-CEM leukemia, 58.4%. Further, in the test on MOLT-4 leukemia, the growth is 44.1%.

With `N=C(N)SCc1cccc2c(CSC(=N)N)cccc12`, the growth in the test with HCT-15 colon was 108%; in the test with HT29 colon, 108%; with SNB-75 CNS, 91.7%; in the test with SNB-19 CNS, 93.5%; in the test with U251 CNS, 89.2%; in the test with PC-3 prostate, 97.4%. Moreover, the growth with SK-MEL-5 melanoma is 109%; in the test on UACC-62 melanoma it was 96.6%; in the test with LOX IMVI melanoma, 97.7%; in the test with SK-MEL-28 melanoma, 109%; in the test on SK-MEL-2 melanoma, 106%; in the test with EKVX NSCLC, 107%. In addition, the growth in the test on UO-31 renal is 84.9%; in the test with TK-10 renal, 106%; in the test on ACHN renal, 108%; in the test with CAKI-1 renal, 94.4%; in the test on A498 renal, 87.2%; with CCRF-CEM leukemia it was 119%. Also, in the test with MOLT-4 leukemia, the growth is 119%.

On to `N#Cc1c(NC(=O)c2cccs2)[n+]([O-])c2ccc(Cl)cc2[n+]1[O-]`, for which the growth is 111% in the test on HCT-15 colon; 107% with HT29 colon; 91.7% with SNB-75 CNS; 103% with SNB-19 CNS; 99% in the test with U251 CNS; 96% in the test on PC-3 prostate. For the same compound, the growth with SK-MEL-5 melanoma was 37.7%; in the test on UACC-62 melanoma, 82.2%; in the test on LOX IMVI melanoma, 94.8%; with SK-MEL-28 melanoma, 106%; in the test with SK-MEL-2 melanoma it was 59.3%; in the test with EKVX NSCLC, 98.7%. Also, the growth was 99.8% in the test with SN12C renal; 98.6% with UO-31 renal; 118% in the test with TK-10 renal; 99.5% in the test with ACHN renal; 73% in the test on CAKI-1 renal; 95.9% with CCRF-CEM leukemia. Moreover, the growth in the test with MOLT-4 leukemia is 97.3%.

`CCOC(=O)c1c(C)c2c(n1C)CSc1cc(S(=O)(=O)c3ccccc3)c(=O)[nH]c1-2`: the growth was 24.7% [100 µM] in the test with HCT-15 colon; 0.904% [100 µM] (active) in the test on HT29 colon; 32.1% [100 µM] in the test with SNB-75 CNS; 43.3% [100 µM] with SNB-19 CNS; 35.7% [100 µM] with U251 CNS; 15.9% [100 µM] with PC-3 prostate. Also, the growth in the test on SK-MEL-5 melanoma was -6.57% [100 µM] (active); in the test on UACC-62 melanoma it was 1.08% [100 µM] (active); with LOX IMVI melanoma, 31.9% [100 µM]; with SK-MEL-28 melanoma it was 41% [100 µM]; in the test on SK-MEL-2 melanoma, 30.7% [100 µM]; with EKVX NSCLC it was 14.7% [100 µM]. The growth in the test with UO-31 renal was 22.7% [100 µM]; in the test with TK-10 renal, 24.8% [100 µM]; in the test on ACHN renal it was 25.9% [100 µM]; in the test on CAKI-1 renal it was 26.3% [100 µM]; in the test on A498 renal it was 44.9% [100 µM]; with CCRF-CEM leukemia, 29.2% [100 µM]. The growth with MOLT-4 leukemia is 41.5% [100 µM].

Consider `COc1cc2c(/C=C3\C(=O)Nc4ccccc43)c(C(=O)O)[nH]c2cc1C`, for which the growth with HCT-15 colon is 105%; with HT29 colon, 89.8%; with SNB-75 CNS, 66.3%; with SNB-19 CNS, 113%; with U251 CNS, 96.4%; in the test on PC-3 prostate, 79.8%. Besides, the growth with SK-MEL-5 melanoma is 109%; with UACC-62 melanoma, 84.3%; with LOX IMVI melanoma, 92.7%; in the test on SK-MEL-28 melanoma, 81.6%; in the test with SK-MEL-2 melanoma, 101%; in the test on EKVX NSCLC it was 89.2%. Further, the growth was 99.7% in the test with SN12C renal; 55% in the test with UO-31 renal; 134% with TK-10 renal; 90.5% in the test with ACHN renal; 94.8% with CAKI-1 renal; 88.7% with CCRF-CEM leukemia. Moreover, in the test on MOLT-4 leukemia, the growth was 84%.

For the compound `CCN(CC)CCCNCc1cc(-c2ccccc2)nc2cc(Cl)ccc12`, the growth was 12.1% in the test on HCT-15 colon; -17.3% (active) with HT29 colon; 70.8% with SNB-75 CNS; 68.9% in the test with SNB-19 CNS; 11.5% in the test with U251 CNS; 37% in the test with PC-3 prostate. For the same compound, the growth is -76.9% (active) in the test with SK-MEL-5 melanoma; -61.3% (active) with UACC-62 melanoma; -20.6% (active) in the test with LOX IMVI melanoma; -92.4% (active) in the test on SK-MEL-28 melanoma; -61.9% (active) in the test with SK-MEL-2 melanoma; 80.9% with EKVX NSCLC. The growth is 11% in the test on UO-31 renal; 42.8% in the test with TK-10 renal; 66.2% in the test with ACHN renal; 50.5% in the test on CAKI-1 renal; 22.3% in the test on A498 renal; 10.4% in the test on CCRF-CEM leukemia. Also, the growth with MOLT-4 leukemia is 13.6%.

For the origin of these results see PubChem BioAssay (NCI).
